Data on 8 compounds can be found in PubChem BioAssay (NCI).

About 83,000 compounds went through this panel and 20% of them were active in at least one assay; those are over-represented in the sample as a whole.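 Interpretation: 100, growth as untreated; towards 0, rising growth inhibition; 0, no net growth; 0 to -100, cell death. Compounds scoring below 10 were considered active.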 A number with no mark means an inactive call. Active and inactive are the calls of the source.

Some test systems named below: DU-145 prostate; K-562 leukemia; MALME-3M melanoma; MDA-MB-231 breast; RXF 393 renal; SF-268 CNS; SF-295 CNS; SF-539 CNS; UACC-257 melanoma; M14 melanoma; HCT-15 colon; HT29 colon; SNB-75 CNS; SNB-19 CNS; U251 CNS; PC-3 prostate; SK-MEL-5 melanoma; UACC-62 melanoma; LOX IMVI melanoma; SK-MEL-28 melanoma.
What all share (assay): NCI-60 one-dose screen, 48 h (100 = growth as untreated, 0 = no growth, -100 = all killed)
Holding throughout (details): 10 µM unless noted

`C[C@H]1Oc2cc(cnc2N)-c2c(nn(C)c2C#N)CN(C)C(=O)c2ccc(F)cc21`: the growth is 91.9% in the assay on DU-145 prostate; 79.4% in the assay with K-562 leukemia; 95.6% in the assay with MALME-3M melanoma; 69.7% in the assay with MDA-MB-231 breast; 85.5% with RXF 393 renal; 73.1% in the assay with SF-268 CNS. The growth in the assay with SF-295 CNS was 85.9%; with SF-539 CNS, 96.4%; with UACC-257 melanoma it was 58.5%; in the assay on M14 melanoma, 71.9%; in the assay with HCT-15 colon, 96.7%; in the assay with HT29 colon, 33%. The growth in the assay on SNB-75 CNS was 83.8%; in the assay on SNB-19 CNS, 110%; in the assay on U251 CNS, 96.6%; with PC-3 prostate it was 81.7%; in the assay on SK-MEL-5 melanoma it was 99.3%; with UACC-62 melanoma, 70.9%. For the same compound, the growth with LOX IMVI melanoma was 74.2%; in the assay on SK-MEL-28 melanoma, 87.4%.

For `COC1CCC(N2C(=O)CNc3ncc(-c4ccc(C(C)(C)O)nc4)nc32)CC1` (stereo not given), the growth was 4.44% (active) in the assay on DU-145 prostate; 4.22% (active) with K-562 leukemia; -17.6% (active) in the assay with MALME-3M melanoma; 14.2% in the assay on MDA-MB-231 breast; -28.5% (active) in the assay with RXF 393 renal; 18.5% with SF-268 CNS. The growth in the assay on SF-295 CNS is -15.4% (active); in the assay on SF-539 CNS, -21.9% (active); with UACC-257 melanoma, -15.8% (active); in the assay on M14 melanoma it was 2.03% (active); in the assay with HCT-15 colon, 10.1%; in the assay on HT29 colon, 5.39% (active). Also, the growth in the assay on SNB-75 CNS was -22.7% (active); in the assay with SNB-19 CNS, 13.5%; with U251 CNS, 2.23% (active); with PC-3 prostate it was 8.06% (active); in the assay on SK-MEL-5 melanoma, -45.2% (active); with UACC-62 melanoma, -21% (active). The figures for the growth with LOX IMVI melanoma and in the assay on SK-MEL-28 melanoma were 2.43% (active) and -8.74% (active), respectively.

As for `CC(=O)OC(C(=O)c1ccccc1)c1ccccc1` (stereo not given), the growth in the assay on DU-145 prostate was 111%; in the assay on K-562 leukemia, 96.5%; in the assay with MALME-3M melanoma, 95.8%; with MDA-MB-231 breast, 107%; with RXF 393 renal it was 103%; in the assay with SF-268 CNS, 107%. Also, the growth was 108% in the assay with SF-295 CNS; 114% with SF-539 CNS; 107% in the assay with UACC-257 melanoma; 104% in the assay with M14 melanoma; 105% in the assay on HCT-15 colon; 80.4% in the assay with HT29 colon. In addition, the growth with SNB-75 CNS is 84.6%; with SNB-19 CNS it was 103%; with U251 CNS, 106%; in the assay on PC-3 prostate it was 89%; in the assay on SK-MEL-5 melanoma, 102%; in the assay on UACC-62 melanoma, 100%. For the same compound, the growth in the assay with LOX IMVI melanoma and in the assay with SK-MEL-28 melanoma was 107% in each case.

For `Cc1cc(Nc2ncc(Cl)c(Nc3ccccc3S(=O)(=O)C(C)C)n2)c(OC(C)C)cc1C1CCNCC1`, the growth is -99% (active) in the assay on DU-145 prostate; -53.5% (active) in the assay on K-562 leukemia; -84.9% (active) with MALME-3M melanoma; -88% (active) in the assay with MDA-MB-231 breast; -93.4% (active) with RXF 393 renal; -95.3% (active) with SF-268 CNS. For the same compound, the growth is -91.6% (active) with SF-295 CNS; -98.9% (active) in the assay with SF-539 CNS; -90.1% (active) in the assay with UACC-257 melanoma; -95.2% (active) in the assay with M14 melanoma; -86.4% (active) in the assay with HCT-15 colon; -88.1% (active) in the assay with HT29 colon. Moreover, the growth in the assay with SNB-75 CNS is -98.1% (active); with SNB-19 CNS, -94.9% (active); in the assay on U251 CNS, -100% (active); with PC-3 prostate it was -92.2% (active); in the assay with SK-MEL-5 melanoma, -98.9% (active); with UACC-62 melanoma, -95.1% (active). Besides, the growth in the assay with LOX IMVI melanoma is -90.7% (active); with SK-MEL-28 melanoma it was -99.3% (active).

As for `Cn1cnc2c(F)c(Nc3ccc(Br)cc3F)c(C(=O)NOCCO)cc21`, the growth in the assay on DU-145 prostate is 64.2%; in the assay on K-562 leukemia, 49.4%; with MALME-3M melanoma, -2.35% (active); in the assay on MDA-MB-231 breast, 34.9%; with RXF 393 renal, 19.5%; in the assay on SF-268 CNS, 70.8%. For the same compound, the growth is 76.3% in the assay with SF-295 CNS; 62.6% in the assay on SF-539 CNS; -25.8% (active) in the assay with UACC-257 melanoma; 2.5% (active) with M14 melanoma; 62% in the assay with HCT-15 colon; 6.34% (active) with HT29 colon. Further, the growth with SNB-75 CNS was 86.1%; with SNB-19 CNS, 51.3%; in the assay on U251 CNS, 51.5%; with PC-3 prostate, 93%; in the assay on SK-MEL-5 melanoma, 45.5%; with UACC-62 melanoma, -8.58% (active). In addition, the growth was 29.6% with LOX IMVI melanoma and -3.38% (active) with SK-MEL-28 melanoma.

Consider `Cc1cn(-c2cc(NC(=O)c3ccc(C)c(Nc4nccc(-c5cnccn5)n4)c3)cc(C(F)(F)F)c2)cn1`, for which the growth in the assay on DU-145 prostate is 82.2%; with K-562 leukemia, 4.39% (active); in the assay on MALME-3M melanoma it was 16.6%; in the assay with MDA-MB-231 breast, 55.4%; in the assay with RXF 393 renal it was 129%; with SF-268 CNS, 65.1%. Further, the growth is 93.9% in the assay on SF-295 CNS; 98.2% with SF-539 CNS; 38.4% with UACC-257 melanoma; 18.7% in the assay with M14 melanoma; 82% in the assay on HCT-15 colon; 19.7% in the assay on HT29 colon. The growth was 88.2% in the assay with SNB-75 CNS; 74.5% with SNB-19 CNS; 39.8% in the assay with U251 CNS; 60.3% in the assay on PC-3 prostate; 57.9% in the assay with SK-MEL-5 melanoma; 26.4% with UACC-62 melanoma. In addition, the growth is 63.3% in the assay on LOX IMVI melanoma and 31.3% with SK-MEL-28 melanoma.

Regarding `COc1ccc(C(=O)c2cc(OC)c(OC)c(OC)c2)cc1/C=C/C(=O)c1ccc(F)cc1`, the growth was 85.5% in the assay with DU-145 prostate; 9.61% (active) with K-562 leukemia; 65.6% in the assay on MALME-3M melanoma; 68.4% in the assay with MDA-MB-231 breast; 88.3% in the assay on RXF 393 renal; 77% in the assay with SF-268 CNS. Besides, the growth in the assay with SF-295 CNS was 84.3%; in the assay on SF-539 CNS, 51.8%; in the assay with UACC-257 melanoma, 86.6%; with M14 melanoma, 72.5%; with HCT-15 colon, 23.9%; in the assay with HT29 colon, 13.6%. Besides, the growth is 58.7% in the assay on SNB-75 CNS; 71.3% in the assay with SNB-19 CNS; 34.1% with U251 CNS; 76.7% with PC-3 prostate; 57% in the assay on SK-MEL-5 melanoma; 45.5% in the assay with UACC-62 melanoma. Also, the figures for the growth in the assay on LOX IMVI melanoma and in the assay on SK-MEL-28 melanoma were -56.5% (active) and 13.1%, respectively.

For the compound `COc1ccc(-c2cc3c(C)nc(N)nc3n(C3CCC(OCCO)CC3)c2=O)cn1` (stereo not given), the growth with DU-145 prostate is 7.64% (active); with K-562 leukemia, 24%; in the assay on MALME-3M melanoma it was -34% (active); in the assay with MDA-MB-231 breast it was 5.08% (active); in the assay with RXF 393 renal it was -50.9% (active); in the assay with SF-268 CNS it was 4.36% (active). The growth was -57.7% (active) in the assay on SF-295 CNS; -62.4% (active) in the assay on SF-539 CNS; -35.9% (active) in the assay with UACC-257 melanoma; 0.206% (active) with M14 melanoma; 3.45% (active) with HCT-15 colon; 1.24% (active) in the assay with HT29 colon. The growth in the assay on SNB-75 CNS was -50.6% (active); in the assay with SNB-19 CNS, -7.7% (active); in the assay on U251 CNS, -13.8% (active); with PC-3 prostate it was 5.19% (active); in the assay on SK-MEL-5 melanoma, -77.3% (active); with UACC-62 melanoma, -52.5% (active). The growth is -55.5% (active) with LOX IMVI melanoma and -29.4% (active) with SK-MEL-28 melanoma.
